Where “and” joins values, the source holds several entries; their conditions need not be identical. Equal entries are not always repeated. Inconclusive results are not listed. A number with no mark means an inactive call. Calls of active or inactive are those of the source. Calls follow the shape of the dose curve; as a rule, active = well fitted cell-killing curve with a large enough effect; inconclusive = small, poorly fitted or top-dose-only effect; inactive = flat fitted curve, though single readings scatter.
% is scaled to controls: 0 for no effect and ±100 for the full control effect; potency is read from the fitted curve at half-maximal effect.

The experiment can be described thus: Cellular viability qHTS for adrenocortical cancer (ACC) cell line SW-13 (AID 1963989). Also: nearly all actives have a fitted effect of over 65% in size.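 As to activity (max response): cells grown in serum-free medium with ITS supplement.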 As to conditions: SW-13 ACC cells viability, CellTiter-Glo, 48 h; activity (max response): hits give low values. In short, it runs like this:
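Luminescent ATP read-out (CellTiter-Glo, 20 min at room temperature) measured metabolically competent SW-13 cells after 48 h compound treatment. Final concentrations spanned up to 46 uM; bortezomib served as positive control.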
On the technique in general: Quantitative high-throughput screening tests each substance at several concentrations.
For the compound `OC[C@H]1O[C@@H](Oc2cc(O)cc(/C=C/c3ccc(O)cc3)c2)[C@H](O)[C@@H](O)[C@@H]1O`, the activity (max response) was 7.59%.

`Clc1cccc(-c2ccc(-c3nnc(CCCc4ccc5cccnc5n4)o3)cc2)c1`: the activity (max response) is -11.9%.

`Fc1ccc(-c2nc(-c3ccccc3F)[nH]c2-c2ccncc2)cc1`: the activity (max response) was -20.2%.

`COc1cc(O)c(C(=O)c2ccccc2)cc1S(=O)(=O)O`: the activity (max response) was 9.22%.

Take `COCCOC(=O)C1=C(C)NC(C)=C(C(=O)OC(C)C)C1c1cccc([N+](=O)[O-])c1` (stereo not given): the activity (max response) is 7.46%.

Regarding `COC1=C2C[C@H](C)C[C@H](OC)[C@H](O)[C@@H](C)/C=C(/C)[C@H](OC(N)=O)[C@@H](OC)/C=C\C=C(\C)C(=O)NC(=CC1=O)C2=O`, the activity (max response) is -3.63%.

Regarding `O=C(c1cc(O)c(O)c(O)c1)c1ccc(O)c(O)c1O`, the activity (max response) was 4.03%.

For `CO[C@]12C[C@@H](COC(=O)c3cncc(Br)c3)CN(C)[C@@H]1Cc1cn(C)c3cccc2c13`, the activity (max response) is 3.85%.

Consider `CC(C)(C)C(=O)CN1C(=O)[C@H](NC(=O)Nc2cccc(C(=O)O)c2)CN(C2CCCCC2)c2ccccc21`, for which the activity (max response) was 11.5%.

As to `C[C@@H]1C[C@H]2[C@@H]3C[C@H](F)C4=CC(=O)C=C[C@]4(C)[C@@]3(F)[C@@H](O)C[C@]2(C)[C@@]1(O)C(=O)CO`, the activity (max response) is -1.7%.

As to `CC1=C(CO)C(=O)O[C@@H]([C@@H](C)[C@H]2CC[C@H]3[C@@H]4C[C@H]5O[C@]56[C@@H](O)C=CC(=O)[C@]6(C)[C@H]4CC[C@]23C)C1`, the Potency was 1.58 µM (active).

Consider `CCCSc1ccc2nc(NC(=O)OC)[nH]c2c1`, for which the Potency is 0.366 µM (active).

In the case of `Cc1ccccc1C(=O)N1CC/C(=N\OS(=O)(=O)O)c2ccc(Cl)cc21`, the activity (max response) was 5.63%.

On to `OC(CCN1CCCCC1)(c1ccccc1)c1ccccc1`, for which the activity (max response) was 3.2%.

For `O=C(CS)Nc1ccccc1`, the activity (max response) was -14.1%.

For `O=C(CCNC(=O)c1ccc(OC(F)(F)F)cc1)N[C@@H]1CCCc2ccccc21`, the activity (max response) is -26.4%.

Take `CO[C@H]1C=CO[C@@]2(C)Oc3c(C)c(O)c4c(O)c(c(/C=N/N5CCN(C)CC5)c(O)c4c3C2=O)NC(=O)/C(C)=C\C=C[C@H](C)[C@H](O)[C@@H](C)[C@@H](O)[C@@H](C)[C@H](OC(C)=O)[C@@H]1C`: the activity (max response) is -17.1%.

In the case of `COc1ccc2c(c1)c(CC(=O)OC/C=C(\C)CC/C=C(\C)CCC=C(C)C)c(C)n2C(=O)c1ccc(Cl)cc1`, the activity (max response) was 2.52%.

With `COC(=O)C1=C(C)NC(C)=C(C(=O)OCC(C)=O)C1c1ccccc1[N+](=O)[O-]` (stereo not given), the Potency was 16.4 µM (active).

Regarding `Cc1onc(-c2ccc(F)cc2)c1COc1ccc(C(=O)N2CCS(=O)(=O)CC2)cn1`, the activity (max response) is -15%.

`COCCNCc1ccc(-c2cc3nccc(Oc4ccc(NC(=O)C5(C(=O)Nc6ccc(F)cc6)CC5)cc4F)c3s2)nc1`: the Potency was 3.55 µM (active).

On to `CCOc1cc(/C=C2/C(=O)N(c3ccccc3)N=C2C)cc(Cl)c1OCC(=O)OC`, for which the activity (max response) is -5.72%.

For the compound `CCCN1C[C@H](CSC)C[C@@H]2c3cccc4[nH]cc(c34)C[C@H]21`, the activity (max response) is -4.04%.

For the compound `CC(C)(CO)[C@@H](O)C(=O)NCCCO`, the activity (max response) is 15.4%.

On to `CC(C(=O)O)c1ccc(/C=C2\CCCCC2=O)cc1` (stereo not given), for which the activity (max response) was 8.31%.

For the compound `c1ccc2c(c1)CCCC2C1=NCCN1` (stereo not given), the activity (max response) is 5.7%.

Turning to `CC(C)(Cc1c[nH]c2ccccc12)NCC(O)COc1ccccc1C#N` (stereo not given), the activity (max response) was -3.72%.

On to `CCCC(=O)OC[C@@H](OC(=O)CCC)[C@@H](OC(=O)CCC)[C@H](Cn1c2nc(=O)[nH]c(=O)c-2nc2cc(C)c(C)cc21)OC(=O)CCC`, for which the activity (max response) is -8.77%.

With `COc1ccc2[nH]c(S(=O)Cc3ncc(C)c(OC)c3C)nc2n1` (stereo not given), the activity (max response) was 4.99% and -14.4%.

Turning to `N[C@@H](CCC(=O)O)C(=O)N[C@@H](Cc1c[nH]c2ccccc12)C(=O)O`, the activity (max response) was 9.67%.

Regarding `CC(C)(Oc1ccc(Cl)cc1)C(=O)OCCCOC(=O)C(C)(C)Oc1ccc(Cl)cc1`, the activity (max response) is 0.371%.

As to `CO/N=C1\CN(c2nc3c(cc2F)c(=O)c(C(=O)O)cn3C2CC2)CC1CN` (stereo not given), the activity (max response) was -3.25%.

For `O=C(O)CCCCN(CCc1ccccc1OCc1ccc(CCc2ccccc2)cc1)Cc1ccc(C(=O)O)cc1`, the activity (max response) was 9.06%.

Consider `C[C@H](Nc1nc(N[C@H](C)C(F)(F)F)nc(-c2cccc(Cl)n2)n1)C(F)(F)F`, for which the activity (max response) was -11.6%.

As to `O=C1CC2(CCCC2)CC(=O)N1CCCCN1CCN(c2ncccn2)CC1`, the activity (max response) is -4.13%.

Take `CCc1oc2ccccc2c1C(=O)c1cc(I)c(O)c(I)c1`: the Potency was 5.8 µM (active).

With `O=C(O)c1ccccc1-c1ccc(/C=c2\sc3nc4cc(Br)cnc4n3c2=O)o1`, the activity (max response) is -2.9%.

On to `CC(C)(C)c1ccc(C(=O)CCCCl)cc1`, for which the activity (max response) was 6.38%.

`CN/C(=C\[N+](=O)[O-])NCCSCc1ccc(CN(C)C)o1`: the activity (max response) is 0.385%.

As to `N=C1CCCN1Cc1[nH]c(=O)[nH]c(=O)c1Cl`, the activity (max response) was -17.6%.

The values above are taken from PubChem BioAssay (NCATS).
